From PubChem BioAssay
Cruzain Triton = blocks cruzain activity in presence of Triton detergent. AID 1478. P25779. Potency, µM, inactives show max response, negative = inhibition, actives largely listed as inhibitors. actives 0.43% (n = 200,000). purified cruzain, Z-FR-AMC fluorescence, 0.01% Triton;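 also: plate controls were neutral wells for no effect and buffer without enzyme for full effect; nearly all actives have a fitted effect of over 40% in size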
Target sequence (P25779 123-467 limits assumed): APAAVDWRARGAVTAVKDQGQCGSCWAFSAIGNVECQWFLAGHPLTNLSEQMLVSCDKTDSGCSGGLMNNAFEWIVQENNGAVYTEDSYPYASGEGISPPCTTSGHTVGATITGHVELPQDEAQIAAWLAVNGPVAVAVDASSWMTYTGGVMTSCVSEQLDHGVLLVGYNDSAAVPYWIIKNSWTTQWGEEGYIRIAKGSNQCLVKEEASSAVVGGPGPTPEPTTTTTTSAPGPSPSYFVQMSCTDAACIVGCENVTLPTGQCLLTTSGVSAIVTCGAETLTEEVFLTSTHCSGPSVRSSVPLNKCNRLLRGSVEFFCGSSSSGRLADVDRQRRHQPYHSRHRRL
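15 min RT preincubation of 1.5 nM cruzain with compound, then 2 uM Z-FR-AMC added; kinetic AMC fluorescence, 60 s delta. Triton X-100 0.01%, pH 5.5.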
Cruzain noTriton = cruzain (T. cruzi) inhibition without detergent. P25779. purified cruzain, Z-FR-AMC fluorescence, no detergent. Potency, µM, for the others: max response, negative = inhibition, usual class: inhibitors. actives 2.3% (n = 200,000). AID 1476;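 also: plate controls were enzyme without inhibitor for no effect and buffer without enzyme for full effect; nearly all actives have a fitted effect of over 40% in size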
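Purified cruzain at 1.5 nM, pre-incubated 15 min with compound at room temperature in 100 mM sodium acetate pH 5.5, 5 mM DTT, 0.00005% Triton X-100. Reaction started with 2 uM Z-FR-AMC; AMC fluorescence increase over 60 s gives rate.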
* hit, by the source's call. Most compounds without a hit are left out; they make up all but 2.4% or so of the library. Calls follow the shape of the dose curve; as a rule, active = well fitted curve in the direction sought with a large enough effect; inconclusive = small, poorly fitted or top-dose-only effect, or another doubt; inactive = no such curve, though single readings can be large; an effect the other way counts as inactive or inconclusive. Potency is read from the fitted curve at half-maximal effect.

For CCSc1nnc(NC(=O)c2ccc3c(c2)OCO3)s1 the results were Cruzain Triton -1% and Cruzain noTriton 25µM*.
Screening Cc1cc([N+](=O)[O-])ccc1-c1ccc(C2Nc3ccccc3C(=O)N2O)o1 (stereo not given) returned Cruzain Triton -5% and Cruzain noTriton 20µM*.
`Cc1cc(-n2ccnc(NCCc3ccc(S(N)(=O)=O)cc3)c2=O)ccc1Br` gave Cruzain Triton -14% and Cruzain noTriton -17%.
Screening Cc1ccc(S(=O)(=O)Oc2ccc(N=Nc3ccc(-c4ccc(N=Nc5c(O)ccc6cc(S(=O)(=O)O)cc(S(=O)(=O)O)c56)c(C)c4)cc3C)cc2)cc1 returned Cruzain Triton 13µM* and Cruzain noTriton inconclusive.
For Cc1nn(-c2ccccc2)c(N2CCCC2)c1/C=N/NC(=O)c1cc2ccccc2cc1O the results were Cruzain Triton -7% and Cruzain noTriton 16µM*.
C=CCn1c(SCC(=O)Nc2cccc3ccccc23)nnc1-c1cnccn1 was read as Cruzain Triton -9% and Cruzain noTriton -12%.
COc1ccc(NC(=S)NNc2ccc([N+](=O)[O-])cc2S(=O)(=O)Nc2ccc(C)cc2C)cc1 was read as Cruzain Triton -14% and Cruzain noTriton 25µM*.
For Cc1ccccc1-n1c2nc(=O)[nH]c(=O)c-2cc2c(Cl)cccc21 the results were Cruzain Triton -6% and Cruzain noTriton -23%.
`CCOC(=O)c1cc2c(=O)n3ccccc3nc2n(CC2CCCO2)c1=NC(=O)c1ccccc1C` (stereo not given) gave Cruzain Triton -3% and Cruzain noTriton -6%.
For Cc1cc(C)c(NC(=O)Cn2c(=O)n(CCC(=O)N3CCc4ccccc4C3)c(=O)c3ccccc32)c(C)c1 the results were Cruzain Triton -1% and Cruzain noTriton -24%.
N#CCCn1c(=O)c(-c2cccc(C#N)c2)nc2cnc(N3CCOCC3)nc21 was read as Cruzain Triton -3% and Cruzain noTriton 7%.
For COc1ccc(C(=O)NC(=S)N2CCCCC2)cc1[N+](=O)[O-] the results were Cruzain Triton 0% and Cruzain noTriton -5%.
CCOC(=O)c1ccc2ncc3c(-c4ccccc4)nn(-c4ccc(F)c(Cl)c4)c3c2c1 was read as Cruzain Triton -1% and Cruzain noTriton -6%.
COc1ccc(C2CC(c3cccs3)=NN2c2ccc(C=O)cc2)cc1 (stereo not given) was read as Cruzain Triton -4% and Cruzain noTriton inconclusive.
Screening Nc1ccc2nc(-c3ccc(O)cc3)sc2c1 returned Cruzain Triton 106% and Cruzain noTriton inconclusive.
Screening CCC(C)(C)NC(=S)Nc1ccc(-c2nc3ccc(C)cc3s2)cc1 returned Cruzain Triton -2% and Cruzain noTriton inconclusive.
For CCc1ccccc1Nc1sc(C(=O)c2cccc(OC)c2)c(N)c1S(=O)(=O)c1ccccc1 the results were Cruzain Triton -5% and Cruzain noTriton 7.9µM*.
`COC[C@H]1O[C@@H](c2c(OC)cc(OC)cc2OC)[C@H](OC)[C@@H](OC)[C@@H]1OC` gave Cruzain Triton 0% and Cruzain noTriton -5%.
Cc1ccc(NC(=O)c2cc3ccccn3n2)cc1F was read as Cruzain Triton -3% and Cruzain noTriton -13%.
For CCOC(=O)c1ccc(N2Cc3ccccc3C2=N)cc1 the results were Cruzain Triton 1% and Cruzain noTriton -21%.
Screening CCCc1cc(=O)oc2cc(C)c(CN3CCCC3)c(O)c12 returned Cruzain Triton -15% and Cruzain noTriton 9%.
For CCc1nc(NCC(C)C)c(C#N)c2c1COC(C)(C)C2 the results were Cruzain Triton 11% and Cruzain noTriton -14%.
CCOc1ccc(Br)cc1S(=O)(=O)Nc1ccc(C(=O)Nc2ccc(C)cc2)cc1 was read as Cruzain Triton -4% and Cruzain noTriton 32µM*.
For O=C(Nc1cccc(-c2cn3ccccc3n2)c1)c1cccs1 the results were Cruzain Triton -6% and Cruzain noTriton 3%.
Screening CCOC(=O)c1oc2c(c1C)-c1nn(Cc3cccc(Cl)c3)cc1CC2 returned Cruzain Triton -9% and Cruzain noTriton -2%.
Cc1ccc(-c2nc(S(=O)(=O)c3ccccc3)c(N3CCN(c4ccccc4)CC3)o2)cc1 was read as Cruzain Triton -1% and Cruzain noTriton -9%.
Screening N#C/C(=C\c1ccc(OCc2ccc(Cl)cc2Cl)cc1)c1nc2ccccc2[nH]1 returned Cruzain Triton 2% and Cruzain noTriton -11%.
Screening O=C(Cn1ccc2cc(S(=O)(=O)N3CCCCCC3)ccc21)NCCc1ccc(Cl)cc1 returned Cruzain Triton -6% and Cruzain noTriton 4%.
Cc1ccc(-c2[nH]nc(N)c2N=Nc2cccc(Cl)c2C)cc1 was read as Cruzain Triton -3% and Cruzain noTriton inconclusive.
For Nc1c(C(=O)c2ccccc2)sc(Nc2ccccc2)c1S(=O)(=O)c1ccccc1 the results were Cruzain Triton -2% and Cruzain noTriton 7.9µM*.
`CCCC(=O)NC(NC(=S)Nc1ccc(N=Nc2ccccc2)cc1)C(Cl)(Cl)Cl` (stereo not given) gave Cruzain Triton -4% and Cruzain noTriton -29%.
COc1cc(OC)cc(-c2nc(-c3ccccc3OC)no2)c1 was read as Cruzain Triton -1% and Cruzain noTriton inconclusive.
`Cc1ccc(-n2cc(-c3ccccc3)nc2S(=O)(=O)CC(=O)Nc2ccc(F)cc2)cc1` gave Cruzain Triton 8% and Cruzain noTriton 27%.
For CC(C)CC(=O)Nc1ccccc1OCc1cc(=O)n2ccccc2n1 the results were Cruzain Triton 4% and Cruzain noTriton -8%.
`CC(=O)C1=C(c2ccccc2)N(C(C)=O)n2c(nnc2C2CCCCC2)S1` gave Cruzain Triton -3% and Cruzain noTriton 6%.
For CC(=O)c1ccc(NC(=O)c2nc(-c3ccccc3)n(-c3ccc(Cl)cc3)n2)cc1 the results were Cruzain Triton -5% and Cruzain noTriton 13µM*.
`O=C(NNC(=O)c1sc2cccc(Cl)c2c1Cl)NC1CCCCC1` gave Cruzain Triton -9% and Cruzain noTriton -7%.
Screening O=C(Nc1cccc(NC(=O)c2ccccc2Cl)c1)c1cccc(Br)c1 returned Cruzain Triton 2% and Cruzain noTriton 7.9µM*.
For CC(C)C(NC(=O)OCc1ccccc1)C(=O)OCC(=O)N1CCCCC1 (stereo not given) the results were Cruzain Triton 4% and Cruzain noTriton 1%.
Screening Cc1ccc(NC(=O)C(=O)NCC(c2cccnc2)N2CCc3ccccc32)cc1Cl (stereo not given) returned Cruzain Triton 5% and Cruzain noTriton -4%.
Screening CN(C)c1ccc(NC(=O)Cn2c(SCc3ccc(F)cc3)nc3ccncc32)cc1 returned Cruzain Triton -6% and Cruzain noTriton -4%.
Screening COC(=O)[C@@]1(Cc2ccccc2-c2ccco2)C=C[C@H](C)[C@@H](c2ccccc2)N1C(=O)C(F)(F)F returned Cruzain Triton -2% and Cruzain noTriton 5%.
For NC(=S)N/N=C/c1cc([N+](=O)[O-])ccc1OCCOc1ccccc1 the results were Cruzain Triton 0.25µM* and Cruzain noTriton 0.16µM*.
Screening Cc1sc(NC(=O)Cc2ccc3c(c2)OCO3)nc1-c1ccc2c(c1)CCN2C(=O)c1cccc(F)c1 returned Cruzain Triton -1% and Cruzain noTriton 7.9µM*.
For CS(=O)(=O)N1CCN(c2ccccc2NC(=O)c2ccc(-c3ccc(Br)cc3)o2)CC1 the results were Cruzain Triton -3% and Cruzain noTriton 25µM*.
`CCN1CCN(c2oc(/C=C/c3ccccc3OC)nc2C#N)CC1` gave Cruzain Triton -25% and Cruzain noTriton 32µM*.
